CCHFV vOTU inh: CCHFV vOTU protease inhibition; Pep-AMC fluorescence; inhibition, % at 11.5 µM; 0.55% of 370,000 active; AID 651958; in the data active means inhibition above about 30%; further: 0% = vehicle wells with enzyme and 100% = no enzyme wells
VHR inh abs: blocks human VHR1 dual specificity phosphatase; inhibition, % at 13.3 µM; 0.52% of 290,000 active; recombinant VHR phosphatase, pNPP absorbance; AID 1654; P51452; in the data active means inhibition above about 50%
Target sequence (P51452 whole entry, looked up): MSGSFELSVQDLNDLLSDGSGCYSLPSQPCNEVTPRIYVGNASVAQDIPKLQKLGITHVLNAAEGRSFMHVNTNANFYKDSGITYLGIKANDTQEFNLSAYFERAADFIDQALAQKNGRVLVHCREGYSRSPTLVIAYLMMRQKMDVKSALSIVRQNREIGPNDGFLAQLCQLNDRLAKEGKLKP
Vc quorum ag: induces V. cholerae light production without autoinducers | activation, % at 18.7 µM | V. cholerae BH1578 lux reporter, luminescence, 6 h | 0.16% of 350,000 active; in the data active means activation mostly above about 9.7%, no sharp cut-off
PrPC surface inh: inhibitors of human cell surface prion protein PrPC; P04156; TR-FRET read-out; inhibition, % at 13.8 µM; 0.43% of 370,000 active; AID 720596; in the data active means inhibition above about 24%; further: 0% = median of the test wells and 100% = reference compound wells
Y pestis TopoI: Y. pestis Topo-I inhibition via cleavage products. Y. pestis Topo-I cleavage product accumulation, plate reader. activity, % at 10 µM. 0.064% of 360,000 active. AID 504884; in the data active means activity above about 50%, passing the limit was not always enough
MazF activator: MazEF (E. coli) toxin RNase activation | P0AE70 | FAM/BHQ RNA-DNA oligo cleavage fluorescence, 5 h | activation, % at 20 µM | 0.32% of 350,000 active | AID 504720; in the data active means activation above about 50%
Target sequence (P0AE70 whole entry, looked up): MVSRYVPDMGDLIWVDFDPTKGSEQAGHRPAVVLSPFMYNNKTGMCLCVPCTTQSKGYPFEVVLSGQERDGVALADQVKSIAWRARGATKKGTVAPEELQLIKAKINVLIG
PrPC confirm: cell surface PrPC inhibition, TR-FRET confirmation | shares compounds with PrPC surface inh | cell surface PrPC level | inhibition, % at 13.8 µM | 65% of 1,500 active | AID 743200; in the data active means inhibition above about 25%
LD9 tox: kills or reduces viability of LD9 cells in PrPc counter-screen; AID 743201; LD9 cells cytotoxicity, luminescence viability; inhibition, % at 13.8 µM; 29% of 1,500 active; shares compounds with PrPC surface inh; in the data active means inhibition above about 9.5%
Numbers without * were called inactive; i = inactive; ? = inconclusive; . = no result shown. Sampled rows, rich in hits. Any-hit rate of the full collection: about 1.8%.

SMILES	CCHFV vOTU inh	VHR inh abs	Vc quorum ag	PrPC surface inh	Y pestis TopoI	MazF activator	PrPC confirm	LD9 tox
O=C(COC(=O)c1ccc(O)cc1)Nc1ccc2c(c1)OCCO2	14	.	1	-8	-6	-21	.	.
COc1ccc2c(c1)CCC1(C)CC(=O)C(Br)=C21 (centres undefined)	-162	.	i	42*	17	6	68*	-4
COc1ccc(NC(=O)CCSc2ccc(C)cc2)cc1	-10	-2	0	4	1	2	.	.
COc1ccc2[nH]c3c(=S)nc[nH]c3c2c1	-1	-1	-1	85*	1	2	104*	1
O=C(O)CC(CC(=O)N1CCN(C(=O)c2ccco2)CC1)c1ccccc1 (centres undefined)	-4	-9	0	2	-1	-1	.	.
COc1ccc(CNC(=O)Cn2nc(C)n3cccc3c2=O)cc1	-11	3	0	9	2	5	.	.
Cc1ccc(OCc2nc3ccccc3n2C(C)C(=O)Nc2c(C)cccc2C)cc1 (centres undefined)	25	.	.	33*	.	.	26*	-3
NC(=O)N/N=C/c1cccc(OCc2ccc(F)cc2)c1	5	7	-3	9	9	-5	.	.
CCCCC1=CC2=C(c3ccco3)C(=O)C(C)(OC(=O)c3ccc(OC)cc3)C(=O)C2=CN1CCOC (centres undefined)	14	-16	i	-1	16	-37	.	.
O=S(=O)(/N=C/c1ccccc1O)c1cccs1	-10	12	i	3	2	8	.	.
O=S(=O)(/C(=C/c1ccc(C(F)(F)F)cc1)c1nc2ccccc2[nH]1)c1ccccc1	6	17	i	38*	-1	-3	79*	97*
Cc1nc(SCCC(=O)O)c2ccccc2n1	7	-9	-24	103*	6	4	119*	3
O=S(=O)(Nc1ccc(Cc2ccncc2)cc1)c1ccc(Cl)cc1	-16	44	i	40*	1	2	38*	-1
COc1ccc(Cn2cc(CN3[C@@H](C)COc4cc(Br)ccc4S3(=O)=O)nn2)cc1	0	.	.	-6	.	.	.	.
COc1cc(C)c(Br)cc1S(=O)(=O)NCc1ccncc1	1	-7	0	9	21	6	.	.
C[C@H](O)[C@@H]1C(=O)N2CCc3c([nH]c4c(-c5ccccc5)cccc34)[C@@H]2C[C@@H]1N(C)C(=O)OCc1ccccc1	26	.	.	-2	.	.	.	.
COc1ccc(N(CC(=O)NCCSc2ccccc2)S(C)(=O)=O)cc1	-15	23	1	0	2	3	.	.
Cc1nnc(NC(=O)c2sc3nc(-c4cccs4)cc(C(F)(F)F)c3c2N)s1	-19	37	-1	-5	7	-27	.	.
NC(CCc1ccccc1)c1csc(NC(=O)Nc2ccccc2Oc2ccccc2)n1 (centres undefined)	18	.	0	50*	-2	.	34*	3
O=C(NCC(c1ccccc1Cl)N1CCCC1)c1ccc(N2CCCC2=O)cc1 (centres undefined)	6	.	-5	3	-9	-3	.	.
CC(=O)OC1CCC2(C)C(CCC3C4CC=C(C(C)=O)C4(C)OC(=O)CC32)C1 (centres undefined)	7	.	i	72*	6	4	-16	91*
CC#CCOC(=O)c1c(C)nc2sc3c(c2c1N)CCC(O)C3 (centres undefined)	-4	.	i	42*	10	12	27*	12*
Cc1ccc(C(=O)N/N=C/C=C/c2ccccc2)cc1	18	40	6	10	-2	-9	.	.
C=CCN1C(=O)[C@@H](CC(=O)N2CCSCC2)[C@]2(C(=O)OC)CCCCC=C12	3	.	.	-3	.	.	.	.
COc1cccc(COC(=O)C2CCN(S(=O)(=O)c3ccc(C)cc3C)CC2)c1OC	18	.	i	3	?	-7	.	.
Cc1ccccc1C(=O)N1CCN(c2ccc(NC(=O)c3ccc4c(c3)OCO4)cc2)CC1	-13	21	0	34*	15	0	30*	13*
O=C(C1=C(O)C(=O)N(CCN2CCOCC2)C1c1cccc(Br)c1)c1cc2ccccc2o1 (centres undefined)	20	12	-2	75*	-1	7	130*	1
O=c1c(-c2nc3ccccc3s2)cccn1Cc1ccccc1	-118	23	i	-8	-3	8	.	.

Screening results: PubChem BioAssay, several laboratories
